Assay results taken from PubChem BioAssay.
Results filed as inconclusive are left out. The source made the active and inactive calls.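 How the source made its calls, unless noted: active means viability at or below 27.92% in each of two runs, the all-compound median minus 4 SD; inconclusive means no clear call, values can overlap the other calls; inactive means the rest.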

Test: viability of PTEN-null HCT116 cells – cell-based, HCT116 clonal line, CellTiter-Glo, pilot screen (AID 824);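 further: 0% = 20 µM Hyamine control and 100% = vehicle cell control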
Details: HCT116 PTEN-deleted viability, 60 h, at 10 µM, hits give low values

**Q.** For `OC12CCCCC1C(c1ccccc1)NCC2` (stereo not given), which viability is on record?
**A.** 102% (inactive)

**Q.** With `c1ccc2sc(C3CCCNC3)nc2c1` (stereo not given) as the molecule, how does the viability read?
**A.** 97.4% (inactive)

**Q.** With `O=c1cccc2n1CC1CC2CN(c2ncnc3c2cnn3-c2ccccc2)C1` (stereo not given) as the molecule, how does the viability read?
**A.** 101% (inactive)

**Q.** Which viability does the source give for `Nc1ccc(S(=O)(=O)N2CC3CC(C2)c2cccc(=O)n2C3)cc1` (stereo not given) here?
**A.** 100% (inactive)

**Q.** With `CC12CN3CC(C)(CN(C1)C3c1ccco1)C2=O` (stereo not given) as the molecule, how does the viability read?
**A.** 99.6% (inactive)

**Q.** Which viability does the source give for `CC1=CC(=C2C(=O)NC(=O)NC2=O)C=C(C(F)(F)F)N1C(C)C` here?
**A.** 91.3% (inactive)

**Q.** With `O=C(CN1CC(c2ccccc2)CC1=O)Nc1ccc(F)cc1` (stereo not given) as the molecule, how does the viability read?
**A.** 99.2% (inactive)

**Q.** Which viability does the source give for `CCCCCP(=O)(O)c1ccccc1` here?
**A.** 103% (inactive)

**Q.** For `CCOC(=O)C1CCN(/C=C2/C(=O)NC(=O)N(c3ccc(OCC)cc3)C2=O)CC1`, which viability is on record?
**A.** 97.5% (inactive)

**Q.** Which viability does the source give for `c1cncc(C2CCCCN2Cc2ccc3c(c2)OCO3)c1` (stereo not given) here?
**A.** 94.3% (inactive)

**Q.** For `CC1(C)CN=C(Nc2ccc(F)c(F)c2)S1`, which viability is on record?
**A.** 101% (inactive)

**Q.** For `CCCCCCOc1ccc(CN2CCN(CCO)CC2)cc1`, which viability is on record?
**A.** 75.5% (inactive)

**Q.** For `COc1cc(CN2CC3CC(C2)c2cccc(=O)n2C3)cc(OC)c1OC` (stereo not given), which viability is on record?
**A.** 109% (inactive)

**Q.** For `O=C(c1ccc2c(c1)OCO2)N1CCC2(CC1)OCCO2`, which viability is on record?
**A.** 97.1% (inactive)

**Q.** With `CN1CSC(=S)N(C)C1` as the molecule, how does the viability read?
**A.** 19.6% (active)

**Q.** For `O=C1CC(N2CC=C(c3ccccc3)CC2)C(=O)N1c1ccc(F)cc1` (stereo not given), which viability is on record?
**A.** 97.3% (inactive)

**Q.** For `Cc1ccc2occ(CN3CC4CC(C3)c3cccc(=O)n3C4)c(=O)c2c1` (stereo not given), which viability is on record?
**A.** 90.8% (inactive)

**Q.** With `Cn1c(O)c(C=Nc2ccc(Cl)cc2)c(=O)n(C)c1=O` as the molecule, how does the viability read?
**A.** 93.7% (inactive)

**Q.** With `O=c1c2ccccc2nc(-c2ccco2)n1-c1ccncc1` as the molecule, how does the viability read?
**A.** 97.2% (inactive)

**Q.** For `CC1(C)C(c2ccccc2)=NC(c2cccnc2)=[N+]1[O-]`, which viability is on record?
**A.** 89.4% (inactive)

**Q.** With `COc1cccc(OCC(=O)N2CCN(C)CC2)c1` as the molecule, how does the viability read?
**A.** 102% (inactive)

**Q.** Which viability does the source give for `Cc1ccc2c(c1)C1CN(C)CCC1N2C(=O)c1ccco1` (stereo not given) here?
**A.** 91.9% (inactive)

**Q.** Which viability does the source give for `C=Cn1ccnc1P(=S)(c1c(C)nn(-c2ccccc2)c1C)c1nccn1C=C` here?
**A.** 90.2% (inactive)

**Q.** Which viability does the source give for `O=C(NC1(C(F)(F)F)Oc2ccccc2O1)N1CCC2(CC1)OCCO2` here?
**A.** 79.8% (inactive)

**Q.** For `NC(=O)CN1CC(c2ccccc2)CC1=O` (stereo not given), which viability is on record?
**A.** 98% (inactive)

**Q.** For `O=c1cccc2n1CC1CC2CN(Cc2ccc3c(c2)OCO3)C1` (stereo not given), which viability is on record?
**A.** 94.6% (inactive)

**Q.** Which viability does the source give for `O=C(Nc1ccccc1OC(=O)N1CCCCC1)N1CCCCC1` here?
**A.** 100% (inactive)

**Q.** With `COC(=O)c1ccc(CN2CCN(Cc3ccccc3)CC2)cc1` as the molecule, how does the viability read?
**A.** 90.8% (inactive)

**Q.** With `Cc1cc(OCC(=O)OC(C)(C)C)c2c3c(c(=O)oc2c1)CCC3` as the molecule, how does the viability read?
**A.** 85.6% (inactive)

**Q.** Which viability does the source give for `O=C(CN1CCOCC1)c1ccc2cc[nH]c2c1` here?
**A.** 108% (inactive)

**Q.** For `CN1CC=C(c2c[nH]c3ccccc23)CC1`, which viability is on record?
**A.** 92.5% (inactive)

**Q.** For `C=Cn1ccnc1P(=S)(c1ccn(C)c1)c1nccn1C=C`, which viability is on record?
**A.** 99.2% (inactive)

**Q.** Which viability does the source give for `C=Cn1ccnc1P(=S)(c1cc(N(CC)CC)ns1)c1nccn1C=C` here?
**A.** 90.5% (inactive)

**Q.** For `CC(C)NS(=O)(=O)c1ccc(OCC(=O)N2CCN(C)CC2)cc1`, which viability is on record?
**A.** 102% (inactive)

**Q.** Which viability does the source give for `CCOC(=O)C1SC2(C(F)(F)C(F)F)CC1(O)c1c(c(OC)c3occc3c1OC)O2` (stereo not given) here?
**A.** 86.9% (inactive)

**Q.** Which viability does the source give for `COc1cc2c(cc1OC)-c1c(OC)c(OC)cc3c1C(C2)N(C)CC3` (stereo not given) here?
**A.** 61.6% (inactive)

**Q.** Which viability does the source give for `C=Cn1ccnc1P(=S)(c1nccn1C=C)C1CCCCC1` here?
**A.** 93.1% (inactive)

**Q.** With `CN1C(=O)C(Cc2cccs2)C(=O)N(C)C1=O` as the molecule, how does the viability read?
**A.** 98.9% (inactive)

**Q.** With `CN(C)C(=O)Oc1ccc(C(=O)c2ccccc2)cc1` as the molecule, how does the viability read?
**A.** 95.1% (inactive)

**Q.** With `O/N=C/c1c[nH]c2ccccc12` as the molecule, how does the viability read?
**A.** 94.4% (inactive)

Test: RAM pathway blockade in budding yeast – dse1pr::URA3 reporter, 5-FOA selection, pilot screen (AID 869;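 active means inhibition over a set limit, the all-compound mean plus 3 SD, in both replicate runs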;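 further: 0% = DMSO wells with no growth and 100% = 10 µM 1-NA-PP1 with full growth; RAM network block rescues cells from 5-FOA so hits raise OD615 growth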)
Details: S. cerevisiae dse1pr::URA3 5-FOA growth, OD615, 2 d, at 10 µM, hits give high values

**Q.** Which inhibition does the source give for `OC12CCCCC1C(c1ccccc1)NCC2` (stereo not given) here?
**A.** 3.24% (inactive)

**Q.** With `c1ccc2sc(C3CCCNC3)nc2c1` (stereo not given) as the molecule, how does the inhibition read?
**A.** 2.33% (inactive)

**Q.** With `O=c1cccc2n1CC1CC2CN(c2ncnc3c2cnn3-c2ccccc2)C1` (stereo not given) as the molecule, how does the inhibition read?
**A.** 1.7% (inactive)

**Q.** Which inhibition does the source give for `Nc1ccc(S(=O)(=O)N2CC3CC(C2)c2cccc(=O)n2C3)cc1` (stereo not given) here?
**A.** 0.13% (inactive)

**Q.** Which inhibition does the source give for `CC12CN3CC(C)(CN(C1)C3c1ccco1)C2=O` (stereo not given) here?
**A.** 2.1% (inactive)

**Q.** With `CC1=CC(=C2C(=O)NC(=O)NC2=O)C=C(C(F)(F)F)N1C(C)C` as the molecule, how does the inhibition read?
**A.** 2.69% (inactive)

**Q.** With `O=C(CN1CC(c2ccccc2)CC1=O)Nc1ccc(F)cc1` (stereo not given) as the molecule, how does the inhibition read?
**A.** -0.44% (inactive)

**Q.** With `CCCCCP(=O)(O)c1ccccc1` as the molecule, how does the inhibition read?
**A.** 0.735% (inactive)

**Q.** With `CCOC(=O)C1CCN(/C=C2/C(=O)NC(=O)N(c3ccc(OCC)cc3)C2=O)CC1` as the molecule, how does the inhibition read?
**A.** 1.87% (inactive)

**Q.** Which inhibition does the source give for `c1cncc(C2CCCCN2Cc2ccc3c(c2)OCO3)c1` (stereo not given) here?
**A.** 2.12% (inactive)

**Q.** For `CC1(C)CN=C(Nc2ccc(F)c(F)c2)S1`, which inhibition is on record?
**A.** 0.8% (inactive)

**Q.** Which inhibition does the source give for `CCCCCCOc1ccc(CN2CCN(CCO)CC2)cc1` here?
**A.** 2% (inactive)

**Q.** For `COc1cc(CN2CC3CC(C2)c2cccc(=O)n2C3)cc(OC)c1OC` (stereo not given), which inhibition is on record?
**A.** 2.42% (inactive)

**Q.** With `O=C(c1ccc2c(c1)OCO2)N1CCC2(CC1)OCCO2` as the molecule, how does the inhibition read?
**A.** 0.85% (inactive)

**Q.** With `CN1CSC(=S)N(C)C1` as the molecule, how does the inhibition read?
**A.** -0.745% (inactive)

**Q.** Which inhibition does the source give for `O=C1CC(N2CC=C(c3ccccc3)CC2)C(=O)N1c1ccc(F)cc1` (stereo not given) here?
**A.** 0.99% (inactive)

**Q.** For `Cc1ccc2occ(CN3CC4CC(C3)c3cccc(=O)n3C4)c(=O)c2c1` (stereo not given), which inhibition is on record?
**A.** 1.96% (inactive)

**Q.** Which inhibition does the source give for `Cn1c(O)c(C=Nc2ccc(Cl)cc2)c(=O)n(C)c1=O` here?
**A.** 0.685% (inactive)

**Q.** For `O=c1c2ccccc2nc(-c2ccco2)n1-c1ccncc1`, which inhibition is on record?
**A.** 0.635% (inactive)

**Q.** Which inhibition does the source give for `CC1(C)C(c2ccccc2)=NC(c2cccnc2)=[N+]1[O-]` here?
**A.** -0.02% (inactive)

**Q.** With `COc1cccc(OCC(=O)N2CCN(C)CC2)c1` as the molecule, how does the inhibition read?
**A.** 0.505% (inactive)

**Q.** With `Cc1ccc2c(c1)C1CN(C)CCC1N2C(=O)c1ccco1` (stereo not given) as the molecule, how does the inhibition read?
**A.** 1.32% (inactive)

**Q.** For `C=Cn1ccnc1P(=S)(c1c(C)nn(-c2ccccc2)c1C)c1nccn1C=C`, which inhibition is on record?
**A.** 1.75% (inactive)

**Q.** With `O=C(NC1(C(F)(F)F)Oc2ccccc2O1)N1CCC2(CC1)OCCO2` as the molecule, how does the inhibition read?
**A.** 0.465% (inactive)

**Q.** For `NC(=O)CN1CC(c2ccccc2)CC1=O` (stereo not given), which inhibition is on record?
**A.** 0.295% (inactive)

**Q.** For `O=c1cccc2n1CC1CC2CN(Cc2ccc3c(c2)OCO3)C1` (stereo not given), which inhibition is on record?
**A.** 0.6% (inactive)

**Q.** Which inhibition does the source give for `O=C(Nc1ccccc1OC(=O)N1CCCCC1)N1CCCCC1` here?
**A.** 0.8% (inactive)

**Q.** With `COC(=O)c1ccc(CN2CCN(Cc3ccccc3)CC2)cc1` as the molecule, how does the inhibition read?
**A.** 1.31% (inactive)

**Q.** With `Cc1cc(OCC(=O)OC(C)(C)C)c2c3c(c(=O)oc2c1)CCC3` as the molecule, how does the inhibition read?
**A.** 2.17% (inactive)

**Q.** Which inhibition does the source give for `O=C(CN1CCOCC1)c1ccc2cc[nH]c2c1` here?
**A.** 0.035% (inactive)

**Q.** Which inhibition does the source give for `CN1CC=C(c2c[nH]c3ccccc23)CC1` here?
**A.** -0.185% (inactive)

**Q.** Which inhibition does the source give for `C=Cn1ccnc1P(=S)(c1ccn(C)c1)c1nccn1C=C` here?
**A.** 0.94% (inactive)

**Q.** With `C=Cn1ccnc1P(=S)(c1cc(N(CC)CC)ns1)c1nccn1C=C` as the molecule, how does the inhibition read?
**A.** 1.49% (inactive)

**Q.** Which inhibition does the source give for `CC(C)NS(=O)(=O)c1ccc(OCC(=O)N2CCN(C)CC2)cc1` here?
**A.** 1.13% (inactive)

**Q.** For `CCOC(=O)C1SC2(C(F)(F)C(F)F)CC1(O)c1c(c(OC)c3occc3c1OC)O2` (stereo not given), which inhibition is on record?
**A.** 1.6% (inactive)

**Q.** For `COc1cc2c(cc1OC)-c1c(OC)c(OC)cc3c1C(C2)N(C)CC3` (stereo not given), which inhibition is on record?
**A.** -0.365% (inactive)

**Q.** Which inhibition does the source give for `C=Cn1ccnc1P(=S)(c1nccn1C=C)C1CCCCC1` here?
**A.** 0.82% (inactive)

**Q.** Which inhibition does the source give for `CN1C(=O)C(Cc2cccs2)C(=O)N(C)C1=O` here?
**A.** 0.795% (inactive)

**Q.** With `CN(C)C(=O)Oc1ccc(C(=O)c2ccccc2)cc1` as the molecule, how does the inhibition read?
**A.** 0.43% (inactive)

**Q.** Which inhibition does the source give for `O/N=C/c1c[nH]c2ccccc12` here?
**A.** 2.54% (inactive)
